Results filed as inconclusive are left out. Calls of active or inactive are those of the source. Calls come from the whole dose curve; as a rule, active = well fitted curve in the direction sought with a large enough effect in the repeat runs; inconclusive = weak or mixed curves; inactive = no such curve, though single readings can be large; an effect the other way counts as inactive or inconclusive.
Columns and labels:
[1] = qHTS assay for identifying genotoxic compounds that show differential cytotoxicity against isogenic chicken DT40 cell lines with known DNA damage response pathways - wild type cell line (AID 743012); note: nearly all actives have a fitted effect of over 60% in size
How it was run: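 First, wild type DT40 cells were plated at 300 per well and equilibrated about 0.5 h at 37 C/5% CO2. Next, compounds in DMSO were added and exposure lasted 40 h. Finally, CellTiter-Glo was added for 30 min at room temperature and luminescence recorded.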

[2] = qHTS assay for identifying genotoxic compounds that show differential cytotoxicity against isogenic chicken DT40 cell lines with known DNA damage response pathways - Rev3 mutant cell line (AID 743014); note: nearly all actives have a fitted effect of over 55% in size
[3] = qHTS assay for identifying genotoxic compounds that show differential cytotoxicity against isogenic chicken DT40 cell lines with known DNA damage response pathways - Rad54/Ku70 mutant cell line (AID 743015); note: nearly all actives have a fitted effect of over 60% in size

Measured: Potency
Potency is the fitted concentration of half-maximal effect.

COC(=O)[C@]12CCC(C)(C)C[C@H]1[C@H]1C(=O)C=C3[C@@]4(C)C=C(C#N)C(=O)C(C)(C)[C@@H]4CC[C@@]3(C)[C@]1(C)CC2
active: [1] 596 nM | [2] 841 nM | [3] 596 nM
